The panel holds about 79,000 compounds, 15% with a hit somewhere; the sample as a whole holds those more often. Activity calls are given as the source filed them. Cut-off read from the data, not from the text of the source: active = growth inhibition above about 70%; inactive = the rest.
Legend:
[1] = NCI Yeast Anticancer Drug Screen. Data for the rad52 strain (AID 147);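 note: 0% = growth of vehicle-treated control cultures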; details: S. cerevisiae rad52 mutant growth inhibition, active compounds read high
Procedure, shortened: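 Screen used a yeast mutant impaired in DNA repair. After compound exposure, growth was measured. Values reflect inhibition compared with vehicle-treated cells.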

[2] = NCI Yeast Anticancer Drug Screen. Data for the wt1 strain (AID 149);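 note: 0% = growth of vehicle-treated wt1 cultures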; details: S. cerevisiae wt1 strain (SPY 50644) growth inhibition, active compounds read high
Procedure, shortened: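 wt1 strain grown with compound or vehicle; inhibition taken from the growth difference.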

[3] = NCI Yeast Anticancer Drug Screen. Data for the rad50EPP+ strain (AID 151);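 note: 0% = growth of vehicle-treated control cultures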; details: S. cerevisiae rad50 mutant strain, active compounds read high
Procedure, shortened: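 Exposing the rad50EPP+ strain to each compound, growth was compared with vehicle-only cultures to give inhibition.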

[4] = NCI Yeast Anticancer Drug Screen. Data for the mgt1 strain (AID 153); details: S. cerevisiae mgt1 mutant growth inhibition, active compounds read high
Procedure, shortened: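 Genetically defined yeast (mgt1) treated with compound; inhibition of growth expressed against vehicle-treated controls.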

[5] = NCI Yeast Anticancer Drug Screen. Data for the rad50 strain (AID 155);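 note: 0% = growth of vehicle-only cultures of the same strain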; details: S. cerevisiae rad50 strain growth inhibition, active compounds read high
Procedure, shortened: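 DNA repair mutant yeast, compound exposure, growth read-out; inhibition is taken relative to vehicle.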

[6] = NCI Yeast Anticancer Drug Screen. Data for the mec2-1 strain (AID 157); details: S. cerevisiae mec2-1 strain, active compounds read high
Procedure, shortened: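 Readout is yeast growth inhibition, normalised to vehicle-treated controls, in the mec2-1 strain exposed to compound.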

[7] = NCI Yeast Anticancer Drug Screen. Data for the rad14 strain (AID 159);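 note: 0% = growth of vehicle-treated control cultures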; details: S. cerevisiae rad14 strain growth inhibition, active compounds read high
Procedure, shortened: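 DNA repair-defective yeast, compound-exposed; % growth inhibition derived by comparison with vehicle-treated controls.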

[8] = NCI Yeast Anticancer Drug Screen. Data for the CLN2oe strain (AID 163);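 note: 0% = growth of vehicle-only control cultures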; details: S. cerevisiae CLN2oe strain, active compounds read high
Procedure, shortened: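 Values reflect how much compound exposure reduced yeast growth, referenced to vehicle-exposed cells. Assay organism is a strain with a defined genetic change affecting cell-cycle control.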

[9] = NCI Yeast Anticancer Drug Screen. Data for the cln2 rad14 strain (AID 165);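 note: 0% = growth equal to vehicle treated cultures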; details: S. cerevisiae cln2 rad14 strain, active compounds read high
Procedure, shortened: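 Relative to vehicle controls, growth inhibition of compound-treated cln2 rad14 yeast was recorded.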

[10] = NCI Yeast Anticancer Drug Screen. Data for the bub3 strain (AID 167); details: S. cerevisiae bub3 mutant strain, active compounds read high
Procedure, shortened: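 In this screen, a yeast mutant lacking normal mitotic checkpoint function is challenged with compound. Relative growth versus vehicle gives the inhibition value.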

[11] = NCI Yeast Anticancer Drug Screen. Data for the wt2 strain (AID 169);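 note: 0% = growth of vehicle-treated yeast cultures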; details: S. cerevisiae wt2 strain growth inhibition, active compounds read high
Procedure, shortened: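 Values express reduction in yeast growth under compound treatment, referenced to vehicle-treated cells.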

[12] = NCI Yeast Anticancer Drug Screen. Data for the mlh1 strain (AID 171);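 note: 0% = growth of vehicle-treated control cultures of the same strain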; details: S. cerevisiae mlh1 strain growth inhibition, active compounds read high
Procedure, shortened: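 Steps: expose the defined-mutant yeast strain to compound; expose a parallel culture to vehicle; measure growth; express compound effect as inhibition relative to the vehicle culture.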

[13] = NCI Yeast Anticancer Drug Screen. Data for the sgs1 strain (AID 173);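 note: 0% = growth of vehicle-only control cultures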; details: S. cerevisiae sgs1 mutant, active compounds read high
Procedure, shortened: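 Treat defined-mutant yeast with compound; measure growth; calculate inhibition relative to vehicle-treated cells.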

[14] = NCI Yeast Anticancer Drug Screen. Data for the mlh1 rad18 strain (AID 175); details: S. cerevisiae mlh1 rad18 strain growth inhibition, active compounds read high
Procedure, shortened: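 Test agents were incubated with a yeast strain of defined genotype (DNA damage repair defect). Inhibition of growth was derived by comparison with vehicle-exposed cultures.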

[15] = NCI Yeast Anticancer Drug Screen. Data for the rad18 strain (AID 177); details: S. cerevisiae rad18 mutant growth inhibition, active compounds read high
Procedure, shortened: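 A genetically defined yeast mutant impaired in DNA damage repair was treated with test compounds, then its growth was measured against cultures receiving vehicle alone.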

[16] = at 5.0 µM (retest, dose inferred, filed as 0.5)
[17] = at 50.0 µM (retest, dose inferred, filed as 5.0)

Measured: growth inhibition

Cc1c(-c2ccccc2)[nH]c2ccccc12
active: [1]; at 33.0 µM 94% | [1]; at 100.0 µM 99% | [2]; at 33.0 µM 92% | [2]; at 100.0 µM 98% | [3]; at 100.0 µM 98% | [4]; at 33.0 µM 95% | [4]; at 100.0 µM 98% | [5]; at 33.0 µM 95% | [5]; [17] 81% | [5]; at 50.0 µM 91.3% | [5]; at 100.0 µM 98% | [6]; at 33.0 µM 94% | [6]; [17] 85% | [6]; at 50.0 µM 92.5% | [6]; at 100.0 µM 98% | [7]; at 33.0 µM 95% | [7]; at 100.0 µM 98% | [8]; at 33.0 µM 98% | [8]; at 100.0 µM 99% | [9]; [17] 99% | [9]; at 50.0 µM 92.3% | [10]; at 33.0 µM 95% | [10]; [17] 98% | [10]; at 50.0 µM 91.8% | [10]; at 100.0 µM 98% | [11]; at 100.0 µM 99% | [12]; at 33.0 µM 96% | [12]; at 100.0 µM 98% | [13]; at 33.0 µM 97% | [13]; at 100.0 µM 100% | [14]; [17] 96% | [14]; at 50.0 µM 91.2% | [15]; at 33.0 µM 97% | [15]; at 100.0 µM 99%
inactive: [1]; at 1.2 µM -7% | [1]; at 3.7 µM -8% | [1]; at 11.0 µM -4% | [2]; at 1.2 µM -21% | [2]; at 3.7 µM -12% | [2]; at 11.0 µM -23% | [3]; at 1.2 µM -2% | [3]; at 3.7 µM 20% | [3]; at 11.0 µM 16% | [3]; at 33.0 µM 52% | [4]; at 1.2 µM -19% | [4]; at 3.7 µM -12% | [4]; at 11.0 µM -11% | [5]; at 1.2 µM -4% | [5]; at 3.7 µM -8% | [5]; [16] 33% | [5]; at 11.0 µM -12% | [6]; at 1.2 µM -2% | [6]; at 3.7 µM 8% | [6]; [16] 48% | [6]; at 11.0 µM -2% | [7]; at 1.2 µM -2% | [7]; at 3.7 µM 0% | [7]; at 11.0 µM 2% | [8]; at 1.2 µM 5% | [8]; at 3.7 µM 3% | [8]; at 11.0 µM 1% | [9]; [16] 51% | [10]; at 1.2 µM -6% | [10]; at 3.7 µM -7% | [10]; [16] 22% | [10]; at 11.0 µM -15% | [11]; at 1.2 µM 10% | [11]; at 3.7 µM 5% | [11]; at 11.0 µM 6% | [11]; at 33.0 µM 68% | [12]; at 1.2 µM 7% | [12]; at 3.7 µM 8% | [12]; at 11.0 µM 6% | [13]; at 1.2 µM 14% | [13]; at 3.7 µM 19% | [13]; at 11.0 µM 14% | [14]; [16] 38% | [15]; at 1.2 µM 3% | [15]; at 3.7 µM 5% | [15]; at 11.0 µM -9%
